In paper PMC12529666, “Dysregulation of AGO2-miRNA dynamics underlies the AGO2-associated Lessel–Kreienkamp syndrome”:
Numbering of substitutions follows the chain as printed.

B1: GCGCTTCA (ssRNA)
RNA 1: GAGUUCUACAGUCCGACGAUCCCAACGCGCUUCACACCUGGAAUUCUCGGGUGCCAA
RNA 2: UGGAGUGUGACAAUGGUGUUUG
DNA 1: GATCGTCGGACTGTAGAACTC
DNA 2: TTGGCACCCGAGAATTCCA
modifications: constant regions annealed to DNA blockers; guide miR-122 5' phosphate
B2: GCATTCTA (ssRNA)
RNA 1: B1 RNA 1 with G29A, C30U, U32C, C33U
RNA 2: UGGAGUGUGACAAUGGUGUUUG
DNA 1: GATCGTCGGACTGTAGAACTC
DNA 2: TTGGCACCCGAGAATTCCA
modifications: constant regions annealed to DNA blockers; guide miR-122 5' phosphate
B3: GTGCTTTG (ssRNA)
RNA 1: B1 RNA 1 with C28U, C33U, A34G
RNA 2: UGGAGUGUGACAAUGGUGUUUG
DNA 1: GATCGTCGGACTGTAGAACTC
DNA 2: TTGGCACCCGAGAATTCCA
modifications: constant regions annealed to DNA blockers; guide miR-122 5' phosphate
B4: ACGCTCTA (ssRNA)
RNA 1: B1 RNA 1 with G27A, U32C, C33U
RNA 2: UGGAGUGUGACAAUGGUGUUUG
DNA 1: GATCGTCGGACTGTAGAACTC
DNA 2: TTGGCACCCGAGAATTCCA
modifications: constant regions annealed to DNA blockers; guide miR-122 5' phosphate
B5: ATATCTTA (ssRNA)
RNA 1: B1 RNA 1 with G27A, C28U, G29A, C30U, U31C, C33U
RNA 2: UGGAGUGUGACAAUGGUGUUUG
DNA 1: GATCGTCGGACTGTAGAACTC
DNA 2: TTGGCACCCGAGAATTCCA
modifications: constant regions annealed to DNA blockers; guide miR-122 5' phosphate
B6: GCGTTCCA (ssRNA)
RNA 1: B1 RNA 1 with C30U, U32C
RNA 2: UGGAGUGUGACAAUGGUGUUUG
DNA 1: GATCGTCGGACTGTAGAACTC
DNA 2: TTGGCACCCGAGAATTCCA
modifications: constant regions annealed to DNA blockers; guide miR-122 5' phosphate
B7: ACGTTTTA (ssRNA)
RNA 1: B1 RNA 1 with G27A, C30U, C33U
RNA 2: UGGAGUGUGACAAUGGUGUUUG
DNA 1: GATCGTCGGACTGTAGAACTC
DNA 2: TTGGCACCCGAGAATTCCA
modifications: constant regions annealed to DNA blockers; guide miR-122 5' phosphate
B8: GTATTCCG (ssRNA)
RNA 1: B1 RNA 1 with C28U, G29A, C30U, U32C, A34G
RNA 2: UGGAGUGUGACAAUGGUGUUUG
DNA 1: GATCGTCGGACTGTAGAACTC
DNA 2: TTGGCACCCGAGAATTCCA
modifications: constant regions annealed to DNA blockers; guide miR-122 5' phosphate
B9: ATGTCCTA (ssRNA)
RNA 1: B1 RNA 1 with G27A, C28U, C30U, U31C, U32C, C33U
RNA 2: UGGAGUGUGACAAUGGUGUUUG
DNA 1: GATCGTCGGACTGTAGAACTC
DNA 2: TTGGCACCCGAGAATTCCA
modifications: constant regions annealed to DNA blockers; guide miR-122 5' phosphate
B10: ACGTCCTA (ssRNA)
RNA 1: B1 RNA 1 with G27A, C30U, U31C, U32C, C33U
RNA 2: UGGAGUGUGACAAUGGUGUUUG
DNA 1: GATCGTCGGACTGTAGAACTC
DNA 2: TTGGCACCCGAGAATTCCA
modifications: constant regions annealed to DNA blockers; guide miR-122 5' phosphate
B11: ACGCCCTA (ssRNA)
RNA 1: B1 RNA 1 with G27A, U31C, U32C, C33U
RNA 2: UGGAGUGUGACAAUGGUGUUUG
DNA 1: GATCGTCGGACTGTAGAACTC
DNA 2: TTGGCACCCGAGAATTCCA
modifications: constant regions annealed to DNA blockers; guide miR-122 5' phosphate

Experiments:
Assay in all cases: RNA Bind-n-Seq (nitrocellulose filter binding and sequencing); miR-122 guide loaded in AGO2; 60 min incubation; 30 mM Tris pH 8.0, 100 mM potassium acetate, 2 mM magnesium acetate, 0.5 mM TCEP, 0.005% NP-40, 0.01 mg/ml yeast tRNA; 3 nM AGO2-miR-122, 100 nM RNA library; 60; high values mean tight binding
Settings in all cases: protein: recombinant; tags: His6 (N-terminal, pFastBac HTA)
[1] = target: AGO2 WT (phosphosite mutant background) (Homo sapiens, UniProt Q9UKV8 1-859, S387D;S824A;S828D;S831D;S834A)
How it was run: (§1)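 Fold enrichment is each target's read fraction divided by its read fraction in the input library. Sf9 insect cells expressed His-tagged AGO2 from baculovirus; the protein was loaded with a synthetic guide RNA and purified by Ni-NTA and a biotinylated capture oligo. The bound RNA was extracted, reverse-transcribed, barcode-amplified and sequenced on Illumina.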

[2] = target: AGO2 L192P (Homo sapiens, UniProt Q9UKV8 1-859, L192P;S387D;S824A;S828D;S831D;S834A)
How it was run: as §1

[3] = target: AGO2 A367P (Homo sapiens, UniProt Q9UKV8 1-859, A367P;S387D;S824A;S828D;S831D;S834A)
How it was run: as §1

[4] = target: AGO2 T357M (Homo sapiens, UniProt Q9UKV8 1-859, T357M;S387D;S824A;S828D;S831D;S834A)
How it was run: as §1

[5] = target: AGO2 F182del (Homo sapiens, UniProt Q9UKV8 1-859, S387D;S824A;S828D;S831D;S834A;del182-182)
How it was run: as §1

Sequence of AGO2 T357M (Q9UKV8 whole entry T357M/S387D/S824A/S828D/S831D/S834A): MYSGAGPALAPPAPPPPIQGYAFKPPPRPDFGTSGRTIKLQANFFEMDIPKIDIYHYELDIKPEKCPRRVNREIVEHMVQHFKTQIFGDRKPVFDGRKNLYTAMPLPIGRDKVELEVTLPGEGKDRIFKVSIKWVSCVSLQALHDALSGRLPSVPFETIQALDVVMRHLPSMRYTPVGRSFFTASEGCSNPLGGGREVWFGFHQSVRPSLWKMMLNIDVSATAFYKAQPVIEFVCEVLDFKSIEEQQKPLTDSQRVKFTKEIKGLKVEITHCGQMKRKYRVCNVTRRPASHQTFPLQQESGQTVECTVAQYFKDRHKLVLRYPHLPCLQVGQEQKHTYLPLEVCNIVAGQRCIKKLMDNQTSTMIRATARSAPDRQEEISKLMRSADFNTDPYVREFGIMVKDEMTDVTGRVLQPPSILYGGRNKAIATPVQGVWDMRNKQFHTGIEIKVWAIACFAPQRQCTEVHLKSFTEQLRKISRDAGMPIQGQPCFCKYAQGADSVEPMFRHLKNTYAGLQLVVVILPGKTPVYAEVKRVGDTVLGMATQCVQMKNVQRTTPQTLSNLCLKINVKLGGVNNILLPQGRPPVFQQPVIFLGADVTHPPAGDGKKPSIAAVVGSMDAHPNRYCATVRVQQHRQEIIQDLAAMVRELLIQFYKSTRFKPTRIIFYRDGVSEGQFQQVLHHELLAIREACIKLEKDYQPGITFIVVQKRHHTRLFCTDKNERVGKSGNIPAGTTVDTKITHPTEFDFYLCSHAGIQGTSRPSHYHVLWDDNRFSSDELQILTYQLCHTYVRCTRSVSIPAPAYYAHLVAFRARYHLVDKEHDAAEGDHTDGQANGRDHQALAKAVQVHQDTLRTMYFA
Sequence of AGO2 A367P (Q9UKV8 whole entry A367P/S387D/S824A/S828D/S831D/S834A): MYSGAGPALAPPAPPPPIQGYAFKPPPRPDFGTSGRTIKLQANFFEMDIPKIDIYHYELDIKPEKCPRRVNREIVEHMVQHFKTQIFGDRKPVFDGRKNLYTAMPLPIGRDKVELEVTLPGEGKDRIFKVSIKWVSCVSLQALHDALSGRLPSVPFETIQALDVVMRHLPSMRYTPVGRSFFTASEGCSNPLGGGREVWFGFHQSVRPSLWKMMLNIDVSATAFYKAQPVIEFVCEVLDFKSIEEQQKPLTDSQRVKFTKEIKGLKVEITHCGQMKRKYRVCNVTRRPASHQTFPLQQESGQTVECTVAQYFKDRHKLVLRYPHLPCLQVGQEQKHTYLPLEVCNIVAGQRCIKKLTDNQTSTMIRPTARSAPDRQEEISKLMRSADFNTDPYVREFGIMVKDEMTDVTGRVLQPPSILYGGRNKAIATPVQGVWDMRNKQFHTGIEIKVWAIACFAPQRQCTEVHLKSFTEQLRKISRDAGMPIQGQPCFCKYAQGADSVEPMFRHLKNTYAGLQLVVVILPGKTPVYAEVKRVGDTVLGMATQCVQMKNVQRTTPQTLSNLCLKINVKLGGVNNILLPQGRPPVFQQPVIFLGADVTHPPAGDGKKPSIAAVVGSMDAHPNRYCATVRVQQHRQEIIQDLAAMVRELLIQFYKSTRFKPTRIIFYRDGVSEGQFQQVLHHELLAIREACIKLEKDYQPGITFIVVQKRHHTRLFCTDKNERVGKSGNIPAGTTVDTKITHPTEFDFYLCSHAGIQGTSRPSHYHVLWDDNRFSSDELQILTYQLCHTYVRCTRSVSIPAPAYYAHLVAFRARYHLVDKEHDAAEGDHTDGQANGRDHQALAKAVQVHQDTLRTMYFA
Sequence of AGO2 L192P (Q9UKV8 whole entry L192P/S387D/S824A/S828D/S831D/S834A): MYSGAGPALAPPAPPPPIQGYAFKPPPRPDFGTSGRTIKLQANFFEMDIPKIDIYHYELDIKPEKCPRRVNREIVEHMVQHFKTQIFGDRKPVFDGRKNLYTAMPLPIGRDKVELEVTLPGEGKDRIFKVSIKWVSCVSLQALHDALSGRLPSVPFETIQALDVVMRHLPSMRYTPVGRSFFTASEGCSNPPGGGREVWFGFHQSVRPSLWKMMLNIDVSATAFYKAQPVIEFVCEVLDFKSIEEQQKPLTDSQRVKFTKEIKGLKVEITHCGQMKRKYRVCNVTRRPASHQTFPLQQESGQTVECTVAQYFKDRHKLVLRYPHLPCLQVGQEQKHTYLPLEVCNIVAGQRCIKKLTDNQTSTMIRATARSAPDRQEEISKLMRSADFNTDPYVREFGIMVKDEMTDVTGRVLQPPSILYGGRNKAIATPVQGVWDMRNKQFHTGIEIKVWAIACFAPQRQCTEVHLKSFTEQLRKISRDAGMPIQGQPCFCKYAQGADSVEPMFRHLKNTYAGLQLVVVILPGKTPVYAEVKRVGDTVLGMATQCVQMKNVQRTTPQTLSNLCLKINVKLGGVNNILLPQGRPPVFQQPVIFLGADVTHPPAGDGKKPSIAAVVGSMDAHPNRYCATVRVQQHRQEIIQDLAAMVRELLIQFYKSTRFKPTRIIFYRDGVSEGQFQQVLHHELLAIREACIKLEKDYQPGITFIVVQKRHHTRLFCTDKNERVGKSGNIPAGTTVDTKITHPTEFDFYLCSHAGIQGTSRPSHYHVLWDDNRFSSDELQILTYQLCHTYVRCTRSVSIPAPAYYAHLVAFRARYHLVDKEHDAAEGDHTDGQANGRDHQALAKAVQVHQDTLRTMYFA
Sequence of AGO2 F182del (Q9UKV8 other isoform, or with tags, fused parts or gaps S387D;S824A;S828D;S831D;S834A;del182-182): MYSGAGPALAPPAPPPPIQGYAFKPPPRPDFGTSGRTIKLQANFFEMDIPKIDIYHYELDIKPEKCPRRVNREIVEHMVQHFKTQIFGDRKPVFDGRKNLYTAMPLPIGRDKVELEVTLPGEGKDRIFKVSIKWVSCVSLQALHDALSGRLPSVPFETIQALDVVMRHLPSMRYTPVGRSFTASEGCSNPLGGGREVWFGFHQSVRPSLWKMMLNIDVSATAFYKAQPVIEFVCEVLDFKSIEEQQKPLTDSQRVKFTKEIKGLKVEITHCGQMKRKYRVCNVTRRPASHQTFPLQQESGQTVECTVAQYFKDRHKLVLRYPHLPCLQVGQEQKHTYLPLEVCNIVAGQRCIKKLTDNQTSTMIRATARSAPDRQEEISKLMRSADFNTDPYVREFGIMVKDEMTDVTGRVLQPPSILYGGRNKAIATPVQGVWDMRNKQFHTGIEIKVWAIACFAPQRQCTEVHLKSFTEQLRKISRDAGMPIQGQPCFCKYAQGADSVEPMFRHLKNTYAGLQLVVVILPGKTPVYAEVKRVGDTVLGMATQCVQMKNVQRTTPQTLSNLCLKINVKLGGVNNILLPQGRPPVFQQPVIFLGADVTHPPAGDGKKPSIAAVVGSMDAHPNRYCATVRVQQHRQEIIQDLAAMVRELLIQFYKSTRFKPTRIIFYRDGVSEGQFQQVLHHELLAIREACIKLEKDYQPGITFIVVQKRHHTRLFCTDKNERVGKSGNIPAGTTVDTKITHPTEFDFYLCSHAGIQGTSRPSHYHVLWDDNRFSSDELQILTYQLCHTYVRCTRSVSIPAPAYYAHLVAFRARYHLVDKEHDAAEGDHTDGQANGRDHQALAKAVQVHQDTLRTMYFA
Sequence of AGO2 WT (phosphosite mutant background) (Q9UKV8 whole entry S387D/S824A/S828D/S831D/S834A): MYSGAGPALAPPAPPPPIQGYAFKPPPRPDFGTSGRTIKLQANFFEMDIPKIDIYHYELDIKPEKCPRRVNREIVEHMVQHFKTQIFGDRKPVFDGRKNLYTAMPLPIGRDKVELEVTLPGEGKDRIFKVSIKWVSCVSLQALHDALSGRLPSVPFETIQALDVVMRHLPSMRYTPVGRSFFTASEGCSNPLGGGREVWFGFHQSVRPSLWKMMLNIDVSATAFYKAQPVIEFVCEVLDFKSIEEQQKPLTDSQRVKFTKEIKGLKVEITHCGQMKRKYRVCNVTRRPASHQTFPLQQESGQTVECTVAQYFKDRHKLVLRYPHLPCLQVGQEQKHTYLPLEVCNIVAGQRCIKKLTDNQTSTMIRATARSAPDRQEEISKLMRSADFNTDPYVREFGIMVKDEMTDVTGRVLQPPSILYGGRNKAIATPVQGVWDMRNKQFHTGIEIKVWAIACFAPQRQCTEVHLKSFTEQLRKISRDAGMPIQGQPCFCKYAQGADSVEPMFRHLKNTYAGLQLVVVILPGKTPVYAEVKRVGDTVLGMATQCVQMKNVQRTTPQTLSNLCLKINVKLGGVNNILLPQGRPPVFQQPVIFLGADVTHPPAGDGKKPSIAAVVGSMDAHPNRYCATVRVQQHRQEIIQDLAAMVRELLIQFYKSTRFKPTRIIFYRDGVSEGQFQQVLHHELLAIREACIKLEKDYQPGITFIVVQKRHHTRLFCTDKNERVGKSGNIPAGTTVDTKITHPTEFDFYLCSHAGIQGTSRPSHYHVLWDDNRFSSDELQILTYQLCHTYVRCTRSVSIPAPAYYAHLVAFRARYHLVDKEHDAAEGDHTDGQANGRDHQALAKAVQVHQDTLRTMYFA

Binder	binding signal [1]	binding signal [2]	binding signal [3]	binding signal [4]	binding signal [5]
B1	0.123 fold enrichment over input	0.498 fold enrichment over input	0.238 fold enrichment over input	0.703 fold enrichment over input	0.289 fold enrichment over input
B2	–	0.45 fold enrichment over input	0.181 fold enrichment over input	0.63 fold enrichment over input	–
B3	–	0.45 fold enrichment over input	0.177 fold enrichment over input	0.623 fold enrichment over input	–
B4	–	0.429 fold enrichment over input	0.173 fold enrichment over input	0.54 fold enrichment over input	–
B5	–	0.456 fold enrichment over input	0.179 fold enrichment over input	0.593 fold enrichment over input	–
B6	–	0.477 fold enrichment over input	0.187 fold enrichment over input	0.592 fold enrichment over input	0.161 fold enrichment over input
B7	–	0.447 fold enrichment over input	0.21 fold enrichment over input	0.571 fold enrichment over input	0.204 fold enrichment over input
B8	–	0.43 fold enrichment over input	0.158 fold enrichment over input	0.624 fold enrichment over input	–
B9	–	0.506 fold enrichment over input	0.238 fold enrichment over input	0.592 fold enrichment over input	0.262 fold enrichment over input
B10	–	0.475 fold enrichment over input	0.205 fold enrichment over input	0.603 fold enrichment over input	0.187 fold enrichment over input
B11	–	0.505 fold enrichment over input	0.194 fold enrichment over input	0.681 fold enrichment over input	–
